Measurements taken from PubChem BioAssay (EPA / NIEHS).
Records with an inconclusive call do not appear. Calls of active or inactive are those of the source. Rule for the calls: active = hit-call score of the fitted dose curve at least 0.9, where 1 is the maximum; inconclusive = response in the unintended direction; inactive = score below 0.9.

Each molecule was assayed against Estrogen-related receptor gamma (Homo sapiens) (UniProt P62508) (assay: ATG_ERRg_TRANS: Attagene TRANS-FACTORIAL HepG2 Assay for human Estrogen-Related Receptor gamma (ERRg) (AID 2282977;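 note: hits increase reporter signal over DMSO so potencies reflect activators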)). Conditions: HepG2 Attagene TRANS reporter, ERRg transactivation.
Chain of Estrogen-related receptor gamma (Homo sapiens) (P62508 whole entry, looked up, the tested form may be a part): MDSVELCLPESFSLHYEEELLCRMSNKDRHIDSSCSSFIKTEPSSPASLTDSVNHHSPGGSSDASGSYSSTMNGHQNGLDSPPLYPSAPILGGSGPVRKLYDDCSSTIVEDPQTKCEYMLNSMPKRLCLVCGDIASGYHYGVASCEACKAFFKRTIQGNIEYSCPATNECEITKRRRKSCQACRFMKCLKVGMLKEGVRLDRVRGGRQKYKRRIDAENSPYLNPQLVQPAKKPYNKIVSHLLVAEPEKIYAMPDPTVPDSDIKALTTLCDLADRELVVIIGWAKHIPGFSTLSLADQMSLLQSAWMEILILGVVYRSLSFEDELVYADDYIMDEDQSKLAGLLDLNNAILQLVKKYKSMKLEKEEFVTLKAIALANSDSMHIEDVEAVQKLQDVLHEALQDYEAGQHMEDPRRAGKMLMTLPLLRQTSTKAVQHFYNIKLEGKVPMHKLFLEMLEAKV
Outline: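 HepG2 cells transiently transfected with multiplexed GAL4-UAS reporter units and chimeric NR-Gal4 constructs were exposed to test chemicals for 24 h. Reporter mRNA was measured by RT-PCR, 6-FAM primer extension, HpaI digestion and capillary electrophoresis; gain-of-signal versus DMSO.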
With `Cc1ccc(S(=O)(=O)O)c(C)c1` the outcome was “inactive”. In the case of `COc1cc(CCC(=O)CC(=O)CCc2ccc(O)c(OC)c2)ccc1O`, the outcome is reported as “inactive”. For `FC(F)(I)C(F)(F)C(F)(F)C(F)(F)C(F)(F)C(F)(F)I`, the outcome was “inactive”. With `CCCCCCCCOC(=O)CCCCCCCCC(=O)OCCCCCCCC` the outcome was “inactive”. In the case of `O=C(O)c1ccccc1C(c1ccc(O)cc1)c1ccc(O)cc1`, the outcome is reported as “inactive”. In the case of `CCCCC[C@H](O)CC(=O)CCc1ccc(O)c(OC)c1`, the outcome is reported as “inactive”. With `CCCOC(=O)c1ccc(O)cc1` the outcome was “inactive”. `CCC(=C(c1ccc(O)cc1)c1ccc(OCCN(C)C)cc1)c1ccccc1` was tested, and the outcome was “inactive”. In the case of `CCCCCCC(=O)O`, the outcome is reported as “inactive”. In the case of `OCCC(F)(F)C(F)(F)C(F)(F)C(F)(F)C(F)(F)C(F)(F)C(F)(F)C(F)(F)F`, the outcome is reported as “inactive”.
